In PubChem BioAssay (Tox21):
Records with an inconclusive call do not appear. Unmarked numbers belong to inactive results. Active and inactive are the calls of the source. Calls follow the shape of the full dose curve.

Each compound was assayed against Muscarinic acetylcholine receptor M1 (Homo sapiens) (UniProt P11229) (assay: Cholinergic receptor muscarinic 1 (CHRM1) small molecule antagonists, cell-based qHTS assay (AID 1963588; also: nearly all actives have a fitted effect of over 40% in size)). Settings: CHRM1-CHO antagonist mode, calcium flux fluorescence; series mostly up to 61.5 µM; activity, negative = inhibition: at the top concentration.
Sequence of Muscarinic acetylcholine receptor M1 (Homo sapiens) (P11229 whole entry, looked up): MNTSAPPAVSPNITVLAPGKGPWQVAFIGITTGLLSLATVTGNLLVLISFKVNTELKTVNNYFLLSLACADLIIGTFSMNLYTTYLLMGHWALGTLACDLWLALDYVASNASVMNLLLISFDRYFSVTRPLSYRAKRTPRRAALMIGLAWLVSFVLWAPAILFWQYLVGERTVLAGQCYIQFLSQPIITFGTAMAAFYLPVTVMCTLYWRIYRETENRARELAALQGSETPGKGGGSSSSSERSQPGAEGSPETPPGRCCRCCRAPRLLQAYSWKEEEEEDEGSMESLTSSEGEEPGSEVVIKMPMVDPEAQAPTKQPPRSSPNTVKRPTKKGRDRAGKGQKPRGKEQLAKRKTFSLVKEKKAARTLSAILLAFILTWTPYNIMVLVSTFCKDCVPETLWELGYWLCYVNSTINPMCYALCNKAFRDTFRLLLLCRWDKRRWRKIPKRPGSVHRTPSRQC
Source text: National Center for Advancing Translational Sciences [NCATS]
Division of Preclinical Innovation [DPI]
U.S. Environmental Protection Agency [EPA]
National Institutes of Environmental Health Sciences [NIEHS]
National Toxicology Program [NTP]
U.S. Food and Drug Administration [FDA]
The CHRM1 is a muscarinic receptor. This receptor plays a crucial role in learning and memory processes and has long been identified as a promising therapeutic target for the improvement of cognitive decline in Alzheimer's disease (AD). The CHRM1-CHO cell line stably expressing human muscarinic acetylcholine receptor M1 (CHRM1) can be used for screening agonists and antagonists of interactions between CHRM1 and its ligands. The CHRM1-CHO Calcium Flux Assay is a homogeneous fluorescence-based assay for detecting the intracellular calcium level using FDSS kinetic plate reader system.
Tox21 Assay Protocol Summary:
CHRM1-CHO cells were dispensed at 1000 cells/3uL/well in 1536-well black-clear bottom plates using a Multidrop Dispenser. After the assay plates were incubated at a 37 C/5% CO2 incubator for 18 h, 3 uL of Dye Loading Buffer was transferred to the assay plate by a Flying Reagent Dispenser. The assay plates were incubated at 37 C for 1h. For antagonist mode, 23 nL of compounds dissolved in DMSO, positive controls or DMSO only was transferred to the assay plate by a pin tool. After 5 min incubation at room temperature, 1.5 uL of acetylcholine at 50nM was added to each well. The fluorescence intensity in the plates was measured using FDSS 7000EX kinetic plate reader for 3 min at 1 sec intervals. Each test compound was measured at 15 concentrations in three independent runs.
% is scaled to controls: 0 for no effect and ±100 for the full control effect.

For `O=C(O)c1cc2ccccc2cc1O`, the Potency was “inactive”.
With `Nc1ccc(N=Nc2ccccc2)c(N)n1` the Potency was “inactive”.
In the case of `CC(=O)OC1CC(C)OC(C)O1` (stereo not given), the Potency is reported as “inactive”.
In the case of `c1ccc2c(c1)Oc1ccccc1S2`, the Potency is reported as “inactive”.
With `COc1c(Cl)ccc(Cl)c1C(=O)O` the Potency was “inactive”.
For `CC1CCC(C(C)C)C(O)C1` (stereo not given), the Potency was “inactive”.
With `O=C(Nc1ccc(Cl)cc1)Nc1ccc(Cl)c(Cl)c1` the Potency was “inactive”.
`O=C1OC2(c3cc(Br)c(O)c(Br)c3Oc3c2cc(Br)c(O)c3Br)c2c(Cl)c(Cl)c(Cl)c(Cl)c21` was tested, and the Potency was “inactive”.
In the case of `CC1CC(OC(=O)c2ccccc2O)CC(C)(C)C1` (stereo not given), the Potency is reported as “inactive”.
In the case of `OCCN1CCNCC1`, the Potency is reported as “inactive”.

In order of rising “activity, negative = inhibition” value:
1. CN(C)N=Nc1ccccc1  -14.5%
2. COC(=O)CCCCC(=O)O  -11.3%
3. C=CCCC(=O)/C=C/C1C(C)=CCCC1(C)C (stereo not given)  -9.63%
4. CCC(=O)OCc1ccc(OC)cc1  -6.08%
5. Nc1nccs1  -0.268%
6. COc1ccccc1N=Nc1c(S(=O)(=O)O)cc2cc(S(=O)(=O)O)cc(NC(C)=O)c2c1O  2.42%
7. CC/C=C\CCO  3.42%
8. O=C(O)c1cc2ccccc2nc1C(=O)O  5.16%
9. C(/C=C/C=C/Nc1ccccc1)=Nc1ccccc1  8.42%
10. CCCCCC(=O)CC  10.5%
11. [Cl][Dy]([Cl])[Cl]  15.6%
12. O=C(O)c1cccc(C(F)(F)F)c1  17.3%
13. COC(=O)c1ccc([N+](=O)[O-])cc1  26.2%
14. CCOC(=O)c1ccc(C)cc1  63.8%

In order of falling “activity, negative = inhibition” value:
1. O=C1NC(c2ccccc2)(c2ccccc2)C(=O)N1COP(=O)(O)O  19.8% [at 28.3 µM]
2. CC(=O)N[C@H]1[C@H]([C@H](O)[C@H](O)CO)OC(C(=O)O)=C[C@@H]1N=C(N)N  17.2% [at 28.3 µM]
3. Cc1ccccc1OCC(O)CO (stereo not given)  15.7% [at 28.3 µM]
4. NS(=O)(=O)c1cc2c(cc1Cl)NC(C1CC3C=CC1C3)NS2(=O)=O (stereo not given)  14.7% [at 28.3 µM]
5. CC(=O)N(O)CCCCCNC(=O)CCC(=O)N(O)CCCCCNC(=O)CCC(=O)N(O)CCCCCN  12.1% [at 28.3 µM]
6. NC/C=C/C(=O)O  9.6% [at 28.3 µM]
7. O=c1[nH]cnc2c1ncn2[C@@H]1O[C@H](CO)[C@@H](O)[C@H]1O  9.29% [at 28.3 µM]
8. Oc1ccc2c(c1)OC[C@@H](N1CCC(O)(c3ccc(F)cc3)CC1)[C@H]2O  8.6% [at 28.3 µM]
9. Nc1ccc([N+](=O)[O-])c(C(F)(F)F)c1  3.9% [at 28.3 µM]
10. CCN1CCC[C@H]1CNC(=O)c1c(O)c(Cl)cc(Cl)c1OC  2.64% [at 28.3 µM]
11. CCN(CC)S(=O)(=O)c1ccc(C(=O)O)cc1  -0.807% [at 28.3 µM]
12. O=C1Cc2cc(Cl)ccc2N1  -1.34% [at 28.3 µM]
13. CCCCCCCC(OC)OC  -3.82% [at 28.3 µM]
14. COc1ccc2cccc(CCNC(C)=O)c2c1  -14.9% [at 28.3 µM]

`CCCCCCCCCCCCCCCCBr` showed an activity, negative = inhibition of -1.85% [at 12.6 µM].

Compound `O=C(O)Cc1cccc(-c2cc(CCCCCCc3ccc(O[C@H]4O[C@H](CO)[C@@H](O)[C@H](O)[C@@H]4O)c(-c4cccc(CC(=O)O)c4)c3)ccc2O[C@H]2O[C@H](CO)[C@@H](O)[C@H](O)[C@@H]2O)c1` has an activity, negative = inhibition of 12.9% [at 0.232 µM].
